The source made the active and inactive calls.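 Rule for the calls, unless noted: active = compound that reduces growth-factor-driven endothelial tube area in a mixed cell culture, no cutoff stated; inactive = the rest.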
Columns and labels:
[1] = stimulators of nuclear beta-catenin in C2C12, primary screen, imaging, WNT3A-conditioned medium, mouse C2C12, NPC library (AID 1117326; in the data active = nuclear beta-catenin stimulation mostly above about 4.2%, no sharp cut-off; inactive = mostly below about 10%; note: reference of the scale not given here); settings: stronger effect = higher value
[2] = stimulators of insulin release from INS-1E, primary screen, cell-based, 5 mM glucose, NPC library (AID 1117329;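 active = compound raises insulin release from rat beta cells at 5 mM glucose, no numeric limit stated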; note: reference of the scale not given here); settings: rat INS-1E insulin secretion, at 10 µM, stronger effect = higher value
[3] = growth inhibition of GSK3B-pretreated HCT116 cells – cell-based, CellTiter-Glo, 0.2 to 20 µM (AID 1117336;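 active = compounds lowering colon cancer cell viability after pretreatment blocking the GSK3B kinase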); settings: HCT116 viability after GSK3B inhibitor, at 20 µM, stronger effect = higher value
[4] = inhibition of endothelial tube formation, primary screen, imaging, VEGF stimulated, CD31 staining, tube area, NPC library (AID 1117340); settings: VEGF-stimulated ADSC/ECFC co-culture, at 10 µM, stronger effect = higher value
[5] = glucagon-like peptide 1 release enhancers, primary assay, NCI-H716 cell line, NPC library (AID 1117341;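 active = compound raises GLP1 secretion from the human gut endocrine cells, with no numeric limit stated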; note: reference of the scale not given here); settings: NCI-H716 cells, at 10 µM, stronger effect = higher value
[6] = HCT116 colon cancer cell growth inhibition, primary screen, CellTiter-Glo luminescence, NPC library (AID 1117342;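 active = compounds that lower survival of HCT116 colon cancer cells in the luminescence readout, no numeric limit stated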); settings: at 20 µM (top of the series)
[7] = CellTiter-Glo luminescent readout of SW480 viability loss, NPC library primary (AID 1117343;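 active = compounds that lower viability of the colon cancer cells in the luminescence readout, with no numeric limit stated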); settings: CellTiter-Glo luminescence; at 20 µM (top of the series)
[8] = decreased DLD-1 cellular survival, CellTiter-Glo luminescent readout, NPC compound collection, primary HTS (AID 1117346;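 active = compounds that lower survival of DLD-1 colon cancer cells in the luminescence readout, no cutoff given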); settings: DLD-1 viability, CellTiter-Glo luminescence; at 20 µM (top of the series)

NNc1ccccc1
2.4%: nuclear beta-catenin stimulation ([1]; stimulation, at 2 µM)
inactive: nuclear beta-catenin stimulation ([1]; at 10 µM) 0.8% | insulin secretion stimulation [2] -1.6% | viability decrease [3] 14.6% | tube area decrease [4] 26.7% | GLP1 secretion stimulation [5] 3.7% | inhibition of viability [6] -3.85% | viability decrease (inhibition) [7] 45% | viability decrease (inhibition) [8] 21.2%

CNC(C)[C@@H](O)c1ccc(O)cc1 (stereo not given in full)
1.3%: nuclear beta-catenin stimulation ([1]; stimulation, at 2 µM)
inactive: nuclear beta-catenin stimulation ([1]; at 10 µM) 0.7% | insulin secretion stimulation [2] 4.8% | viability decrease [3] -4.1% | tube area decrease [4] -8.3% | GLP1 secretion stimulation [5] -5% | inhibition of viability [6] 3.4% | viability decrease (inhibition) [7] 27.7% | viability decrease (inhibition) [8] 6%

O=C1c2ccccc2C(=O)C1C(=O)C(c1ccccc1)c1ccccc1
active: viability decrease [3] 91.3% | tube area decrease [4] 78.8% | viability decrease (inhibition) [7] 120% | viability decrease (inhibition) [8] 99.3%
inactive: nuclear beta-catenin stimulation ([1]; at 10 µM) 0.3% | insulin secretion stimulation [2] -2.2% | GLP1 secretion stimulation [5] -5% | inhibition of viability [6] 44.8%
-0.1%: nuclear beta-catenin stimulation ([1]; stimulation, at 2 µM)

C[N+]1(CCF)[C@@H]2CC[C@H]1CC(OC(=O)C(O)(c1ccccc1)c1ccccc1)C2 (stereo not given in full)
inactive: nuclear beta-catenin stimulation ([1]; at 10 µM) -2.1% | insulin secretion stimulation [2] -0.1% | viability decrease [3] 4.8% | tube area decrease [4] 16.4% | GLP1 secretion stimulation [5] 4.4% | inhibition of viability [6] 5.8% | viability decrease (inhibition) [8] -1.5%
active: viability decrease (inhibition) [7] -2%
0.7%: nuclear beta-catenin stimulation ([1]; stimulation, at 2 µM)

COP(=S)(OC)SCN1C(=O)c2ccccc2C1=O
1.1%: nuclear beta-catenin stimulation ([1]; stimulation, at 2 µM)
inactive: nuclear beta-catenin stimulation ([1]; at 10 µM) 0.4% | insulin secretion stimulation [2] -0.9% | viability decrease [3] -8.95% | tube area decrease [4] 1.5% | GLP1 secretion stimulation [5] 0% | inhibition of viability [6] -8.5% | viability decrease (inhibition) [7] 6.9% | viability decrease (inhibition) [8] 24.4%

O=C1OC(c2ccc(O)c(S(=O)(=O)O)c2)(c2ccc(O)c(S(=O)(=O)O)c2)c2c(Br)c(Br)c(Br)c(Br)c21
4.7%: nuclear beta-catenin stimulation ([1]; stimulation, at 2 µM)
inactive: nuclear beta-catenin stimulation ([1]; at 10 µM) 3.3% | insulin secretion stimulation [2] 0.75% | viability decrease [3] 22.6% | tube area decrease [4] -6.3% | GLP1 secretion stimulation [5] 6.8% | inhibition of viability [6] -59% | viability decrease (inhibition) [8] -56.3%
active: viability decrease (inhibition) [7] 84.5%

CCOC(=O)c1ncn2c1CN(C)C(=O)c1c(I)cccc1-2
-0.1%: nuclear beta-catenin stimulation ([1]; stimulation, at 2 µM)
inactive: nuclear beta-catenin stimulation ([1]; at 10 µM) -0.1% | insulin secretion stimulation [2] 0.8% | viability decrease [3] 3.6% | tube area decrease [4] -12.8% | GLP1 secretion stimulation [5] -0.9% | inhibition of viability [6] 11.2% | viability decrease (inhibition) [7] -7.6% | viability decrease (inhibition) [8] -11.3%

CC(Cc1ccc2c(c1)OCO2)NCC(O)c1ccc(O)c(O)c1 (stereo not given)
-0.2%: nuclear beta-catenin stimulation ([1]; stimulation, at 2 µM)
inactive: nuclear beta-catenin stimulation ([1]; at 10 µM) 2.6% | insulin secretion stimulation [2] 2.9% | viability decrease [3] 38.3% | tube area decrease [4] 21.3% | GLP1 secretion stimulation [5] -2% | inhibition of viability [6] 25.8% | viability decrease (inhibition) [7] 40.4% | viability decrease (inhibition) [8] 14.6%

CC(C(O)c1ccccc1)N(C)C/C=C/c1ccccc1 (stereo not given)
3.1%: nuclear beta-catenin stimulation ([1]; stimulation, at 2 µM)
inactive: nuclear beta-catenin stimulation ([1]; at 10 µM) 3.5% | insulin secretion stimulation [2] 2.4% | viability decrease [3] -101% | GLP1 secretion stimulation [5] -3.2% | viability decrease (inhibition) [7] 29.4% | viability decrease (inhibition) [8] 7.9%
active: tube area decrease [4] 54.6% | inhibition of viability [6] 60.9%

Oc1c(Br)cc(Br)cc1Br
-0.3%: nuclear beta-catenin stimulation ([1]; stimulation, at 2 µM)
inactive: nuclear beta-catenin stimulation ([1]; at 10 µM) -0.6% | insulin secretion stimulation [2] -0.4% | viability decrease [3] -83.3% | tube area decrease [4] 10% | GLP1 secretion stimulation [5] -3.7% | inhibition of viability [6] -18% | viability decrease (inhibition) [7] 32.1% | viability decrease (inhibition) [8] 37.1%

CC(Cc1ccccc1)NC=O (stereo not given)
inactive: nuclear beta-catenin stimulation ([1]; at 10 µM) -2.3% | insulin secretion stimulation [2] 1.5% | viability decrease [3] -5.7% | tube area decrease [4] 1.3% | GLP1 secretion stimulation [5] -5.4% | inhibition of viability [6] 8.8% | viability decrease (inhibition) [7] 16.7% | viability decrease (inhibition) [8] -4.6%
-0.1%: nuclear beta-catenin stimulation ([1]; stimulation, at 2 µM)

CCN1CCCC1CNC(=O)C(O)(c1ccccc1)c1ccccc1 (stereo not given)
active: viability decrease (inhibition) [8] -4.5%
1.9%: nuclear beta-catenin stimulation ([1]; stimulation, at 2 µM)
inactive: nuclear beta-catenin stimulation ([1]; at 10 µM) 1.8% | insulin secretion stimulation [2] 8.1% | viability decrease [3] -4.1% | tube area decrease [4] -2.9% | GLP1 secretion stimulation [5] -0.1% | inhibition of viability [6] 10.9% | viability decrease (inhibition) [7] 24.2%

C=CCOC(Cn1ccnc1)c1ccc(Cl)cc1Cl (stereo not given)
2.5%: nuclear beta-catenin stimulation ([1]; stimulation, at 2 µM)
active: inhibition of viability [6] 58.1% | viability decrease (inhibition) [7] 96.7%
inactive: nuclear beta-catenin stimulation ([1]; at 10 µM) 4.9% | insulin secretion stimulation [2] 6.1% | viability decrease [3] -54.8% | tube area decrease [4] 6.3% | GLP1 secretion stimulation [5] 0.8% | viability decrease (inhibition) [8] 30.1%

Cc1nnc2n1-c1sc(CCc3ccc(CC(C)C)cc3)cc1C(c1ccccc1Cl)=NC2C (stereo not given)
3.8%: nuclear beta-catenin stimulation ([1]; stimulation, at 2 µM)
active: viability decrease [3] 110% | tube area decrease [4] 48.1% | GLP1 secretion stimulation [5] 20.1% | inhibition of viability [6] 113% | viability decrease (inhibition) [7] 134% | viability decrease (inhibition) [8] 102%
inactive: nuclear beta-catenin stimulation ([1]; at 10 µM) -1% | insulin secretion stimulation [2] 4.1%

C[C@]12CC[C@H]3[C@@H](CC[C@@]45O[C@H]4C(O)=C(C#N)C[C@]35C)[C@H]1CC[C@H]2O
inactive: nuclear beta-catenin stimulation ([1]; at 10 µM) 1.5% | insulin secretion stimulation [2] -0.7% | viability decrease [3] -177% | tube area decrease [4] 28.3% | GLP1 secretion stimulation [5] -1.5% | inhibition of viability [6] 11.5% | viability decrease (inhibition) [7] 5.1% | viability decrease (inhibition) [8] -16.6%
1.1%: nuclear beta-catenin stimulation ([1]; stimulation, at 2 µM)
